KKLEB cytotox: reduces viability of KKLEB cystic fibrosis airway cells; KKLEB CF airway cells viability, ATPlite luminescence, overnight; hits give low values; cells stimulated with P. aeruginosa culture filtrate; activity change (cytotoxicity), % at 5 µM; hit rate 0.36% among 360,000; AID 602141;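 active = corrected activity change at or below -50% at 5 µM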
CF NFkB inh: inhibitors of cystic fibrosis induced NF-kB | KKLEB NF-kB-GFP reporter, PAF-induced, GFP fluorescence overnight | hit rate 0.86% among 360,000 | AID 588850 | inhibition, % at 5 µM;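 active = at least 50% inhibition at 5 µM, scaled per plate between neutral and stimulator controls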;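 also: PAF is a Pseudomonas aeruginosa culture filtrate used as stimulus; plate controls were PAF-stimulated DMSO wells for no effect and unstimulated DMSO wells for full effect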
TWEAK Fn14 block: blocks TWEAK-Fn14 interaction in a reporter cell assay; TWEAK-stimulated Fn14 reporter cells, luciferase luminescence, 8 h; inhibition, % at 10 µM; hit rate 2% among 360,000; AID 1159606; in the data active = inhibition above about 50%
Peg3 prom inh: inhibitors of Peg3 promoter; HeLa PEG-Prom luciferase reporter, luminescence, overnight; inhibition, % at 20 µM; hit rate 1.7% among 360,000;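 active = inhibition of at least 50% at 20 µM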
TROY signal inh: inhibitors of TROY-dependent NF-kB signaling | inhibition, % at 10 µM | hit rate 0.98% among 360,000 | Q293 LMP1-TROYcd NF-kB luciferase reporter, 4 h | AID 1347056;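 active = compounds whose plate-normalised and pattern-corrected inhibition of the luciferase reporter signal at the single screening dose is 50% or more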
HIF-2a block: inhibitors of HIF-2a. 786-0 RCC cells HIF-2a reporter, luciferase luminescence, overnight. AID 624352. inhibition, % at 18.8 µM. hit rate 0.72% among 360,000;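 active = inhibition of the luminescence signal of 40% or more relative to plate controls, in a single-dose primary screen at 18.75 µM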
The depositor's hits bear a star; / = not tested or not shown. Sampled rows, rich in hits. Any-hit rate of the full collection: about 4%.

SMILES	KKLEB cytotox	CF NFkB inh	TWEAK Fn14 block	Peg3 prom inh	TROY signal inh	HIF-2a block
O=C(CNC(=O)/C(=C\c1ccccc1)NC(=O)c1ccc(Br)cc1)OCc1ccccc1	4	-14	73*	1	/	9
CC(=O)c1c(C)[nH]c(C(=O)Nc2nc(-c3ccc(Cl)cc3)cs2)c1C	-20	12	68*	32	58*	-10
COc1ccc(C(=O)NC2CC2)cc1OC1CCN(Cc2cc(C)c(C)cc2C)CC1	2	0	88*	12	16	11
O=C(CC(c1ccccc1)c1ccccc1)Nc1ccc2c(c1)OCCO2	-5	10	52*	-53	22	14
C=CC(=O)Nc1cccc(Oc2ccnc(Nc3ccc(N4CCN(C)CC4)cc3)n2)c1	-24	63*	-7	52*	16	59*
COc1cccc(C2=Cc3ccc(F)cc3C(CC(C)=O)N2c2ccc(-c3cncnc3)cc2)c1 (centres undefined)	/	/	-17	/	-12	24
COC(=O)Nc1cc(C(=O)c2ccc(Cl)cc2Cl)c[nH]1	0	15	7	-10	8	9
Cc1cc(-c2ccc(C)c(S(=O)(=O)NCc3ccc(Br)cc3)c2)on1	6	40	65*	21	32	24
COc1ccc(S(=O)(=O)NNC(=O)C23CC4CC(CC(C4)C2)C3)cc1[N+](=O)[O-]	-12	-14	0	12	11	2
CCOCCOC(=O)c1[nH]c2c(c1C)C(=O)CC(c1ccc(OC)c(OC)c1)C2 (centres undefined)	8	21	21	21	7	0
CCOC(=O)c1sc(Nc2ccccc2Cl)nc1C	-5	17	-40	-290	-51	-340
Cc1cc2nc(-c3ccc[nH]c3=O)[nH]c2cc1C	-22	-15	83*	40	26	35
O=C(Nc1cccc2ccccc12)c1ccc([N+](=O)[O-])o1	-24	83*	26	37	-9	31
COc1ccc(-c2nnc(SCc3nc4ccccc4c(=O)[nH]3)o2)cc1	-9	7	51*	-20	56*	-52
Cc1cc(N2CCOCC2)n2nc(C)c(-c3ccc(Cl)cc3)c2n1	-13	22	-2	5	-1	1
CC1=C(CC(=O)c2ccccc2)C(=O)c2ccccc2C1=O	-38	77*	54*	-132	68*	-159
Cc1ccccc1NC(=S)NC(=O)C1CCCCC1	19	15	-27	-37	-8	-62
CS(=O)(=O)N(CC(=O)NCC1CCCO1)c1ccc(F)c(Cl)c1 (centres undefined)	2	-10	-1	2	-3	15
COc1ccc2c(c1)C(C)=CC(C)(C)N2S(=O)(=O)c1ccc(C)cc1	-27	49	27	31	-2	12
Cc1ccccc1OCC(=O)NNC(=S)NC(=O)c1ccco1	-8	16	12	-78	-25	4
O=C(CC1SC(=Nc2cccc3ccccc23)N(Cc2ccccn2)C1=O)Nc1ccccc1Br (centres undefined)	-15	12	39	32	4	8
Cc1cc(C(=O)Nc2ccccc2C(=O)N2CCCCC2)ccc1[N+](=O)[O-]	-2	-8	-12	17	11	15
c1ccc2c(c1)oc1c(NCCCN3CCOCC3)ncnc12	0	-2	-13	4	-16	-14
Clc1cc(Br)ccc1OCCCNCc1ccccc1	-16	21	-21	56*	-24	-76
CC[C@@H](C(=O)[C@@H](C)[C@@H](O)[C@H](C)CCc1ccc(C)c(O)c1C(=O)O)[C@H]1O[C@](CC)([C@H]2CC[C@](O)(CC)[C@H](C)O2)C[C@@H]1C	-51*	76*	86*	94*	76*	-48
COc1ccc(CCNCC(O)Cn2c3ccccc3c3ccccc32)cc1OC (centres undefined)	-39	36	7	111*	-29	9
CCC(C)NC(=O)c1cc2cc3ccc(OC)cc3nc2s1 (centres undefined)	10	-5	51*	-132	-18	-182
Cc1[nH]c2ccccc2c1C(=O)C(C)OC(=O)c1ccccc1NCCO (centres undefined)	-1	-2	53*	-75	31	-31

Bioassay records as filed in PubChem.
